Screening results (PubChem BioAssay)
The list is not random: actives were taken first. Their share in the collection is about 2.7%.
BRCA1 expr up: activators of BRCA1 expression. MCF7-BRCA1-FFLuc reporter, luminescence, 48 h; response scale: scaled: vehicle 0%, 10 µM genistein 100%. Potency, µM (top dose mostly 46.1 µM), usual class: activators. 1.1% of 380,000 active. AID 624202; also: nearly all actives have a fitted effect of over 80% in size
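MCF7-BRCA1-FFLuc, 2000 cells/well; 2 h attach, 37 °C/5% CO2; compound 48 h; luciferase substrate 15 min; luminescence end-point. Norm. to genistein 10 microM max activation and DMSO; concentration-response curves fitted.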
GLP-1R agonist: GLP-1 receptor (human) agonism; HEK293 GLP-1R CRE-luciferase, luminescence, 4-6 h; cells express a hypersensitive GLP-1R form; Potency, µM (series often up to 45.6 µM), most hits filed as activators; 0.007% of 380,000 active
Target sequence (P43220 whole entry, looked up): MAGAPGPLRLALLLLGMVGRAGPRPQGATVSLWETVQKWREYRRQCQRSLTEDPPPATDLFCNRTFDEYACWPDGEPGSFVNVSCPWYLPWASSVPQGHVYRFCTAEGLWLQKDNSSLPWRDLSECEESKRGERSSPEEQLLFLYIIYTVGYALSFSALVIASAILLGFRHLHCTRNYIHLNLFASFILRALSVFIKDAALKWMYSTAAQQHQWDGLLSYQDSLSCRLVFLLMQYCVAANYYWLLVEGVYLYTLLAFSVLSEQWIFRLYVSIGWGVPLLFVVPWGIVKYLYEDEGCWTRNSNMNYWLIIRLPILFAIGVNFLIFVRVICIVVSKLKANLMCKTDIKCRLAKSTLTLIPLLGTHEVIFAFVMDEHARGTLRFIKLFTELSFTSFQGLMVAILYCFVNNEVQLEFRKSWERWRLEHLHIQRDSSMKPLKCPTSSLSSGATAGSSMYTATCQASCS
Integrin act MD: integrin-mediated muscular dystrophy alleviation activation. AID 624291. 0.064% of 350,000 active. Potency, µM (series often up to 38.3 µM), most hits filed as activators. alpha7betagal myoblasts, beta-gal FDG fluorescence, 48 h; also: nearly all actives have a fitted effect of over 60% in size
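alpha7betagal+/- myoblasts (passage 13, 250/well) treated 48 h at 37C with compounds at 1:260 dilution of DMSO stock. Lysed, then beta-galactosidase activity read as FDG fluorescence (ex 480/em 540) after 30 min, with pre-read for autofluorescence.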
GLP1R cytotox: cytotoxicity in counter-screen for GLP-1R inverse agonists; Potency, µM (series often up to 38.3 µM), usual class: inhibitors; 0.13% of 410,000 active; AID 624418; HEK293 cAMP-luciferase reporter cells, luminescence, 24 h;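 also: loss of luciferase light is scored as toxicity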
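Seeding density was 200 cells/uL; after overnight-length (12 h) culture, 23 nL compounds went on for 24 h at 37 °C. Readout used a luciferase detection reagent, luminescence taken after 12 min at room temperature.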
GLP-1R inv ag: acts as inverse agonist at human GLP-1 receptor; 1.6% of 410,000 active; P43220; AID 624417; Potency, µM (doses to about 38.3 µM), actives largely listed as inhibitors; HEK293 GLP-1R CRE-luciferase, luminescence, 24 h; GLP-1R form is constitutively active; also: nearly all actives have a fitted effect of over 55% in size
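Stable HEK293 clone (constitutively active GLP-1R + cAMP-response luciferase); 200 cells/uL plated, 12 h pre-culture, compound 24 hr, 37 deg C/5% CO2; detection reagent 12 min RT; luminescence.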
Hits are given with their value; [ ] = dose if it differs, or a comment. Calls follow the shape of the dose curve; as a rule, active = well fitted curve in the direction sought with a large enough effect; inconclusive = small, poorly fitted or top-dose-only effect, or another doubt; inactive = no such curve, though single readings can be large; an effect the other way counts as inactive or inconclusive.

How did CC1=Nc2ccccc2/C1=C/c1nc(-c2ccc(C)s2)oc1O do in these assays?
BRCA1 expr up: inactive; GLP-1R agonist: inactive; Integrin act MD: inactive; GLP1R cytotox: inactive; GLP-1R inv ag: inactive

Results for Cc1onc(-c2ccccc2Cl)c1C(=O)N1CCCc2ccccc21 ?
BRCA1 expr up: inactive; GLP-1R agonist: inactive; Integrin act MD: inactive; GLP1R cytotox: inactive; GLP-1R inv ag: inactive

What do the screens show for `Cc1ccccc1Nc1nnc(-c2ccc(C)c(S(=O)(=O)N3CCOCC3)c2)c2ccccc12`?
GLP1R cytotox: inactive; GLP-1R inv ag: inactive

How did Cc1cc(C)c2oc(C(=O)Nc3ccc(S(=O)(=O)Nc4ncccn4)cc3)cc(=O)c2c1 do in these assays?
GLP1R cytotox: inactive; GLP-1R inv ag: inactive

How did C=CCN1C(c2cccc(C(F)(F)F)c2)=CS/C1=C(/C#N)c1nnc(N2CCOCC2)n1-c1ccccc1 do in these assays?
BRCA1 expr up: inactive; GLP-1R agonist: inconclusive; Integrin act MD: inactive; GLP1R cytotox: inactive; GLP-1R inv ag: inconclusive

What do the screens show for `COc1cc(NC(=O)Nc2ccccc2OC)c(OC)cc1NC(=O)CN1CCCCC1`?
BRCA1 expr up: inactive; GLP-1R agonist: inactive; Integrin act MD: inactive; GLP1R cytotox: inactive; GLP-1R inv ag: inconclusive

What do the screens show for `CCCCN(C(=O)c1cccc2c(=O)c(C)c(-c3ccccc3)oc12)c1ccccc1`?
BRCA1 expr up: inactive; GLP-1R agonist: inactive; Integrin act MD: inactive; GLP1R cytotox: inactive; GLP-1R inv ag: 10µM

How did COC(=O)C1=C(C)N(c2ccc(S(N)(=O)=O)cc2)C(=O)C1 do in these assays?
BRCA1 expr up: inactive; GLP-1R agonist: inactive; Integrin act MD: inactive; GLP1R cytotox: inactive; GLP-1R inv ag: inactive

Results for Cn1ncc2c(O/N=C(\N)c3ccc(C(C)(C)C)cc3)ncnc21 ?
BRCA1 expr up: inactive; GLP-1R agonist: inactive; Integrin act MD: inactive; GLP1R cytotox: 10µM; GLP-1R inv ag: inconclusive

How did CN1CCN(C(=O)c2cc(COc3ccccc3)on2)[C@@H](c2ccccc2)C1 do in these assays?
BRCA1 expr up: 5µM; GLP-1R agonist: inactive; Integrin act MD: inconclusive; GLP1R cytotox: inactive; GLP-1R inv ag: inconclusive

What do the screens show for `CN1c2ccccc2C(O)=C(C(=S)Nc2ccccc2)S1(=O)=O`?
BRCA1 expr up: inactive; GLP-1R agonist: inactive; Integrin act MD: inactive; GLP1R cytotox: inactive; GLP-1R inv ag: inactive

How did O=[N+]([O-])c1cc(S(=O)(=O)C(F)(F)F)ccc1N1CCN(c2ccccc2)CC1 do in these assays?
BRCA1 expr up: inactive; GLP-1R agonist: inconclusive; Integrin act MD: inactive; GLP1R cytotox: inactive; GLP-1R inv ag: 5.01µM

What do the screens show for `CC1CC(C)CN(S(=O)(=O)c2ccc(C(=O)NCc3ccc4c(c3)OCO4)cc2)C1` (configuration not stated)?
BRCA1 expr up: inactive; GLP-1R agonist: inactive; Integrin act MD: inactive; GLP1R cytotox: inactive; GLP-1R inv ag: 10µM

Results for COc1ccc2cc3cc(C(=O)NCCCN4CCC(C)CC4)oc3nc2c1 ?
BRCA1 expr up: 11.2µM; GLP-1R agonist: inactive; Integrin act MD: inactive; GLP1R cytotox: inactive; GLP-1R inv ag: inactive

Results for COc1ccc(Cl)cc1NC(=O)CN(C(=O)c1ccco1)C1CCCCC1 ?
BRCA1 expr up: inactive; GLP-1R agonist: inactive; Integrin act MD: inactive; GLP1R cytotox: inactive; GLP-1R inv ag: 10µM

What do the screens show for `Cc1nc(N2CCCC2)c2c(C(=O)N3CCN(c4cccc(Cl)c4)CC3)c(C)oc2n1`?
GLP1R cytotox: inactive; GLP-1R inv ag: inconclusive

What do the screens show for `C[C@H](CO)N1C[C@H](C)[C@H](CN(C)S(=O)(=O)c2cccc(F)c2)OCc2ccccc2-c2c(n(C)c3ccccc23)C1=O`?
BRCA1 expr up: inactive; GLP-1R agonist: inactive; Integrin act MD: inactive; GLP1R cytotox: inactive; GLP-1R inv ag: 11.2µM

How did CCCN(CCC)Cc1c(C(=O)N/N=C/C(C)=C\c2ccccc2)nnn1-c1nonc1N do in these assays?
BRCA1 expr up: inactive; GLP-1R agonist: inactive; Integrin act MD: inactive; GLP1R cytotox: inactive; GLP-1R inv ag: 2.8µM

How did Cn1c(SCc2ccccc2F)nnc1-c1ccccn1 do in these assays?
BRCA1 expr up: 11.2µM; GLP-1R agonist: inactive; Integrin act MD: inactive; GLP1R cytotox: inactive; GLP-1R inv ag: inactive

Results for FC(F)(F)C(F)(F)C(F)(F)C(F)(F)C(F)(F)C(F)(F)C(F)(F)C(F)(F)Br ?
GLP-1R agonist: inactive

Results for COc1ccc(C(=O)N2c3cc4c(cc3C(C)=CC2(C)C)OCO4)cc1 ?
BRCA1 expr up: inactive; GLP-1R agonist: inactive; Integrin act MD: inactive; GLP1R cytotox: inactive; GLP-1R inv ag: 7.9µM

What do the screens show for `Cn1c(SCc2ccc(F)cc2)nnc1-c1cccs1`?
BRCA1 expr up: 4.47µM; GLP-1R agonist: inactive; Integrin act MD: inactive[7.66 µM]; GLP1R cytotox: inactive; GLP-1R inv ag: inactive

Results for Cc1ccc(C)c(NC(=O)CN2C(=O)C3(SCC(=O)N3c3ccc(C)c(C)c3)c3ccccc32)c1 (configuration not stated) ?
BRCA1 expr up: inactive; GLP-1R agonist: inactive; GLP1R cytotox: inactive; GLP-1R inv ag: inactive
